From PubChem BioAssay (EPA / NIEHS) come the findings set out here.

Calls of active or inactive are those of the source. The calls were made as follows: active = hit-call score of the fitted dose curve at least 0.9, where 1 is the maximum; inactive = score below 0.9.

Read-out in experiment [1]: Interleukin-8 (IL8), CXCL8 (gene 3576)
Description: BSK_CASM3C_IL8: BioMAP Diversity Plus: CASM3C Assay for Interleukin-8 (IL8) Biomarker Activity (AID 2283042).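 Also: IL-8 protein level quantified by ELISA.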 The conditions noted are these: primary human coronary artery smooth muscle cells; actives raise or lower the signal.

Read-out in experiment [2]: Human Leukocyte Antigen - DR isotype (HLADR), HLA-DRA (gene 3122)
As to the kind of experiment: BSK_CASM3C_HLADR: BioMAP Diversity Plus: CASM3C Assay for Human Leukocyte Antigen - DR isotype (HLADR) Biomarker Activity (AID 2283043).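 Also: cell-surface HLA-DR protein level quantified by ELISA.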 As to conditions: primary human coronary artery smooth muscle cells; actives raise or lower the signal.

Read-out in experiment [3]: Macrophage colony-stimulating factor (MCSF), CSF1 (gene 1435)
Description: BSK_CASM3C_MCSF: BioMAP Diversity Plus: CASM3C Assay for Macrophage colony-stimulating factor (MCSF) Biomarker Activity (AID 2283044).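 Also: M-CSF protein amount quantified by ELISA after 24 h exposure.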 As to conditions: primary human coronary artery smooth muscle cells; actives raise or lower the signal.

Read-out in experiment [4]: Low-density lipoprotein receptor (LDLR), LDLR (gene 3949)
Description: BSK_CASM3C_LDLR: BioMAP Diversity Plus: CASM3C Assay for Low-density lipoprotein receptor (LDLR) Biomarker Activity (AID 2283045).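 Also: LDLR protein level on the cell surface quantified by ELISA.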 The conditions noted are these: primary human coronary artery smooth muscle cells; actives raise or lower the signal.

Read-out in experiment [5]: Monocyte Chemoattractant Protein-1 (MCP1), CCL2 (gene 6347)
Description: BSK_CASM3C_MCP1: BioMAP Diversity Plus: CASM3C Assay for Monocyte Chemoattractant Protein-1 (MCP1) Biomarker Activity (AID 2283046).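 Also: MCP-1 level quantified by ELISA 24 h after dosing.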 As to conditions: primary human coronary artery smooth muscle cells; actives raise or lower the signal.

Experiment [6] is described as follows: BSK_CASM3C_Proliferation: Cell Proliferation Assessment in the BioMAP Diversity Plus: CASM3C Assay (AID 2283047).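 Also: sulforhodamine B total protein stain as relative cell number at 560 nm; sub-confluent cells exposed 48 h before staining; fitted both ways against DMSO so gain or loss of cell number.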 The conditions noted are these: primary human coronary artery smooth muscle cells.
Read-out in experiment [7]: Monokine induced gamma interferon (MIG), CXCL9 (gene 4283)
Description: BSK_CASM3C_MIG: BioMAP Diversity Plus: CASM3C Assay for Monokine induced gamma interferon (MIG) Biomarker Activity (AID 2283048).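 Also: MIG protein level measured by ELISA.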 The conditions noted are these: primary human coronary artery smooth muscle cells; actives raise or lower the signal.

Read-out in experiment [8]: serum amyloid A (SAA), SAA1 (gene 6288)
As to the kind of experiment: BSK_CASM3C_SAA: BioMAP Diversity Plus: CASM3C Assay for serum amyloid A (SAA) Biomarker Activity (AID 2283049).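 Also: SAA protein level quantified by ELISA.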 As to conditions: primary human coronary artery smooth muscle cells; actives raise or lower the signal.

Experiment [9] in a line: BSK_CASM3C_SRB: Viability Assessment in the BioMAP Diversity Plus: CASM3C Assay (AID 2283050).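 Also: total protein by SRB staining as cytotoxicity measure in parallel cultures.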 The conditions noted are these: primary human coronary artery smooth muscle cells.
Read-out in experiment [10]: Thrombomodulin, THBD (gene 7056)
Description: BSK_CASM3C_Thrombomodulin: BioMAP Diversity Plus: CASM3C Assay for Thrombomodulin Biomarker Activity (AID 2283051).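 Also: thrombomodulin protein level measured by ELISA 24 h after dosing.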 The conditions noted are these: primary human coronary artery smooth muscle cells; actives raise or lower the signal.

Read-out in experiment [11]: Tissue Factor, F3 (gene 2152)
As to the kind of experiment: BSK_CASM3C_TissueFactor: BioMAP Diversity Plus: CASM3C Assay for Tissue Factor Biomarker Activity (AID 2283052).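 Also: cell surface tissue factor protein level read by ELISA.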 The conditions noted are these: primary human coronary artery smooth muscle cells; actives raise or lower the signal.

Read-out in experiment [12]: Interferon-gamma inducible Protein 10 (IP10), CXCL10 (gene 3627)
As to the kind of experiment: BSK_hDFCGF_IP10: BioMAP Diversity Plus: hDFCGF Assay for Interferon-gamma inducible Protein 10 (IP10) Biomarker Activity (AID 2283053). The conditions noted are these: primary human foreskin fibroblasts; actives raise or lower the signal. The procedure, abridged: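 Human foreskin fibroblast primary cells (hDFCGF system) were dosed with chemical and assayed at 24 h; IP-10 measured by ELISA. Activity fitted bidirectionally relative to DMSO negative control as baseline.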

Read-out in experiment [13]: Urokinase-type plasminogen activator receptor (uPAR), PLAUR (gene 5329)
As to the kind of experiment: BSK_CASM3C_uPAR: BioMAP Diversity Plus: CASM3C Assay for Urokinase-type plasminogen activator receptor (uPAR) Biomarker Activity (AID 2283054).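 Also: cell-surface uPAR protein level quantified by ELISA.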 The conditions noted are these: primary human coronary artery smooth muscle cells; actives raise or lower the signal.

Read-out in experiment [14]: Vascular cell adhesion molecule 1 (VCAM1), VCAM1 (gene 7412)
As to the kind of experiment: BSK_CASM3C_VCAM1: BioMAP Diversity Plus: CASM3C Assay for Vascular cell adhesion molecule 1 (VCAM1) Biomarker Activity (AID 2283055).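 Also: VCAM-1 protein level quantified by ELISA on the cells.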 The conditions noted are these: primary human coronary artery smooth muscle cells; actives raise or lower the signal.

Read-out in experiment [15]: Collagen III, COL3A1 (gene 1281)
As to the kind of experiment: BSK_hDFCGF_CollagenIII: BioMAP Diversity Plus: hDFCGF Assay for Collagen III Biomarker Activity (AID 2283056). As to conditions: primary human foreskin fibroblasts; actives raise or lower the signal. Put shortly:
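ELISA readout of Collagen III in human dermal (foreskin) fibroblasts, taken 24 h post-treatment. Gain or loss relative to DMSO vehicle fitted in both directions.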

Read-out in experiment [16]: Epidermal growth factor receptor (EGFR), EGFR (gene 1956)
Description: BSK_hDFCGF_EGFR: BioMAP Diversity Plus: hDFCGF Assay for Epidermal growth factor receptor (EGFR) Biomarker Activity (AID 2283057). The conditions noted are these: primary human foreskin fibroblasts; actives raise or lower the signal. The procedure, abridged:
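Primary human foreskin fibroblasts were exposed to compound for 24 h, after which cell-surface EGFR was quantified by ELISA. Activity was fitted bidirectionally against the DMSO negative control as baseline.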

Read-out in experiment [17]: Interleukin-8 (IL8), CXCL8 (gene 3576)
As to the kind of experiment: BSK_hDFCGF_IL8: BioMAP Diversity Plus: hDFCGF Assay for Interleukin-8 (IL8) Biomarker Activity (AID 2283058). As to conditions: primary human foreskin fibroblasts; actives raise or lower the signal. The procedure, abridged:
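IL-8 levels read by ELISA at 24 hours after dosing human skin fibroblast cultures. Parallel SRB staining assessed overt cytotoxicity, and gain or loss of signal was fitted against DMSO control.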

Experiment [18] in a line: BSK_hDFCGF_Proliferation: Cell Proliferation Assessment in the BioMAP Diversity Plus: hDFCGF Assay (AID 2283059).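 Also: curves fitted for both rise and fall of signal versus DMSO baseline.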 As to conditions: primary human foreskin fibroblasts. Put shortly: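 Primary human foreskin fibroblasts, sub-confluent; […]; 10% TCA fix, 0.1% SRB stain, A560 total protein. Gain/loss fitted bidirectionally vs DMSO control.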
Read-out in experiment [19]: Macrophage colony-stimulating factor (MCSF), CSF1 (gene 1435)
As to the kind of experiment: BSK_hDFCGF_MCSF: BioMAP Diversity Plus: hDFCGF Assay for Macrophage colony-stimulating factor (MCSF) Biomarker Activity (AID 2283060). The conditions noted are these: primary human foreskin fibroblasts; actives raise or lower the signal. Put shortly:
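M-CSF levels read by ELISA at 24 h post-dosing in human skin fibroblasts. Parallel cultures stained with SRB assessed cytotoxicity at the same time point; response fitted in both directions against the DMSO baseline.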

Experiment [20] can be described thus: BSK_hDFCGF_SRB: Viability Assessment in the BioMAP Diversity Plus: hDFCGF Assay (AID 2283061).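 Also: cells exposed to compound for 24 h before the read.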 The conditions noted are these: primary human foreskin fibroblasts. The procedure, abridged:
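Viability was read as total protein: after 10% TCA fixation, wells were stained with 0.1% sulforhodamine B and read at 560 nm. Primary human foreskin fibroblasts were dosed for 24 h, with bidirectional fitting versus DMSO.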

For the compound `CC(C)(C)c1csc(-c2cc3cc(OCc4ccccc4CC(=O)O)ccc3o2)n1`, the outcome in [1], in experiment [4], in experiment [5], in [7], in experiment [8] and in [10] was inactive. The result in [11], in experiment [13] and in experiment [16] was inactive. The AC50 in [2] is 29 µM (active); in experiment [3], 28.2 µM (active); in experiment [6] it was 34 µM (active); in experiment [9] it was 31 µM (active); in experiment [12], 10.2 µM (active); in [14] it was 15.4 µM (active). Also, the AC50 in experiment [15] is 3.19 µM (active); in experiment [17], 18.4 µM (active); in experiment [18] it was 9.8 µM (active); in experiment [19], 13 µM (active); in experiment [20] it was 17.2 µM (active).
On to `CC(=O)N1CCN(c2ccc(OC[C@H]3CO[C@](Cn4ccnc4)(c4ccc(Cl)cc4Cl)O3)cc2)CC1`, for which the outcome in experiment [1], in experiment [2], in [5], in experiment [7], in [8] and in experiment [9] was inactive. For the same compound, the outcome in experiment [10], in experiment [11], in experiment [13], in experiment [14] and in experiment [16] was inactive. Moreover, the AC50 in [4] is 2.94 µM (active); in [6] it was 28 µM (active); in [12], 33.3 µM (active); in [15], 14 µM (active); in experiment [17], 33.5 µM (active); in [18] it was 20 µM (active). Moreover, the AC50 in experiment [20] was 32.9 µM (active).
Consider `CCN(CC)C(=O)c1cc(S(=O)(=O)Cc2ccccc2)c(N2CCC(c3ccccc3)CC2)cc1N(CC)CCN(C)C`, for which the AC50 was 24.8 µM (active) in experiment [1]; 5.38 µM (active) in [2]; 0.138 µM (active) in experiment [4]; 7.05 µM (active) in [6]; 27.1 µM (active) in [9]; 29.8 µM (active) in experiment [11]. For the same compound, the AC50 in experiment [13] was 20.4 µM (active); in experiment [15], 4.27 µM (active); in [18], 5.9 µM (active); in experiment [19], 18.7 µM (active). The outcome in experiment [3], in [5], in experiment [7], in [8], in [10] and in experiment [12] was inactive. Also, the result in experiment [14], in [16], in experiment [17] and in experiment [20] was inactive.
For the compound `CN1C(=O)N(c2ccccc2Br)Cc2cnc(Nc3ccc4c(c3)OCC(CO)O4)nc21` (stereo not drawn), the AC50 is 14.3 µM (active) in [1]; 11.5 µM (active) in experiment [2]; 5.62 µM (active) in experiment [3]; 37.8 µM (active) in [4]; 9.73 µM (active) in [5]; 1.27 µM (active) in experiment [6]. Also, the AC50 in experiment [7] is 32.3 µM (active); in [8] it was 5.98 µM (active); in [9], 20 µM (active); in experiment [11] it was 0.952 µM (active); in experiment [12] it was 21.3 µM (active); in experiment [13] it was 13.6 µM (active). Moreover, the AC50 in experiment [17] is 16.1 µM (active); in experiment [18], 11.9 µM (active); in [19], 20.4 µM (active); in [20], 19 µM (active). Moreover, the result in experiment [10], in experiment [14], in experiment [15] and in [16] was inactive.
For `c1ccc2ccccc2c1`, the result in experiment [1], in experiment [2], in experiment [3], in experiment [4], in [5] and in experiment [6] was inactive. Besides, the outcome in [7], in experiment [8], in experiment [9], in [10], in [11] and in experiment [12] was inactive. In addition, the outcome in experiment [13], in experiment [14], in [15], in experiment [16], in [17] and in experiment [18] was inactive. Further, the outcome in experiment [19] and in [20] was inactive.
For `O=C1CCC(C2CCCCC2)CC1`, the outcome in [1], in experiment [2], in experiment [3], in experiment [4], in [5] and in experiment [6] was inactive. The result in experiment [7], in experiment [8], in [9], in experiment [10], in experiment [11] and in [13] was inactive. Also, in experiment [14], the outcome was inactive. Also, the AC50 in experiment [12] was 33.1 µM (active); in [15], 20.7 µM (active); in experiment [16], 29.9 µM (active); in [17] it was 32.5 µM (active); in experiment [18] it was 19.5 µM (active); in experiment [19], 29.8 µM (active). Also, in experiment [20], the AC50 is 34.4 µM (active).
`CN(C[C@@H](CC[N+]12CCC(C3CCCCC3)(CC1)CC2)c1ccc(Cl)c(Cl)c1)C(=O)c1cc(C(F)(F)F)cc(C(F)(F)F)c1`: the AC50 was 24.7 µM (active) in experiment [1]; 12.7 µM (active) in experiment [2]; 14.9 µM (active) in experiment [3]; 14.3 µM (active) in [4]; 15.6 µM (active) in [5]; 9.26 µM (active) in experiment [6]. Besides, the AC50 is 31.1 µM (active) in experiment [7]; 18 µM (active) in experiment [8]; 14.7 µM (active) in experiment [9]; 20 µM (active) in [11]; 6.46 µM (active) in [12]; 13 µM (active) in [13]. Besides, the AC50 in [14] was 14.3 µM (active); in [15], 7.21 µM (active); in experiment [16], 5.37 µM (active); in experiment [17], 9.76 µM (active); in [18], 5.55 µM (active); in [19] it was 7.28 µM (active). The AC50 in experiment [20] is 5.86 µM (active). Moreover, in experiment [10], the outcome was inactive.
As to `COCC(C)OCC(C)OCC(C)O` (stereo not drawn), the result in experiment [1], in experiment [2], in experiment [3], in experiment [4], in [5] and in experiment [6] was inactive. The result in [7], in experiment [8], in experiment [9], in [10], in experiment [11] and in experiment [12] was inactive. The outcome in experiment [13], in experiment [14], in experiment [15], in experiment [16], in experiment [17] and in [18] was inactive. Also, the outcome in experiment [19] and in experiment [20] was inactive.

Broadly, the AC50 is the midpoint of the concentration-response curve, whichever way the signal moves.
